# The list is not random: actives were taken first. Their share in the collection is about 2.2%.
# IEC-6 tox-1: cytotoxicity in IEC-6 intestinal epithelial cells, primary screen, cytotoxicity control for KLF5 inhibitor project, cell-based, luminescence. IEC-6 cytotoxicity, luminescence viability. inhibition, % at 5 µM. 0.78% of 290,000 active;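 further: 0% = plate median of test compound wells and 100% = cytotoxic reference compound wells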
# Ba/F3 V617F tox: reduced viability of JAK2V617F-dependent Ba/F3 cells, primary screen, JAK2V617F inhibitor project, cell-based, Ba/F3 EpoR-JAK2V617F, luminescence. ATP luminescence. inhibition, % at 5.6 µM. 1.1% of 220,000 active. AID 1446, 2008;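 active means inhibition above the campaign mean plus 3 SD over all tested compounds, cut at about 24% in these data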;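 further: cytokine-independent growth of Ba/F3 cells driven by EpoR plus mutant JAK2; 0% = DMSO-treated cells and 100% = JAK inhibitor I control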
# KLF5 inhibitor: KLF5 expression inhibitors, primary screen, DLD-1 cells, luminescence; 0.23% of 290,000 active; inhibition, % at 5 µM; AID 1700, 2009; DLD-1 KLF5 promoter-luciferase reporter;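 active means inhibition above a per-plate limit of that plate's mean compound inhibition plus 3 SD, cut at about 60% in these data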;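 further: 0% = DMSO wells and 100% = LY294002 at 200 µM; higher means less KLF5 promoter-driven luciferase light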
# BaF3 tox: parental Ba/F3 cell viability inhibition, counter-screen for JAK2V617F inhibitor project, murine pro-B, CellTiter-Glo luminescence; 1.1% of 220,000 active; CellTiter-Glo ATP luminescence; inhibition, % at 5.6 µM;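 active means inhibition above a per-campaign cutoff, the mean inhibition of all tested compounds plus 3 SD, cut at about 27% in these data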;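 further: 0% = DMSO wells and 100% = JAK Inhibitor I control wells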
# APP transl inh: inhibitors of APP translation via 5'UTR reporter, primary screen, APP 5'UTR luciferase, SH-SY5Y cells | inhibition, % at 2 µM | 0.82% of 190,000 active | SH-SY5Y APP 5'UTR-luciferase reporter, luminescence;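 active means inhibition above a set limit, derived from the sample mean plus 3 SD, cut at about 45% in these data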
# aSyn 5UTR inh: MLPCN primary screen, SNCA 5' untranslated region; alpha-synuclein 5'UTR reporter, inhibitor activity; inhibition, % (tested at 7.5 µM); 0.82% of 300,000 active; in the data active means inhibition above about 60%;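 further: H4 neuroglioblastoma cells stably carrying SNCA 5'UTR luciferase fusion; 0% = DMSO wells and 100% = positive control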
# BaF3 tox 2: parental Ba/F3 cell viability inhibition, counter-screen for JAK2V617F inhibitor project, murine pro-B, CellTiter-Glo luminescence. shares compounds with Ba/F3 V617F tox. cells kept alive by added IL-3. inhibition, % at 5.6 µM. 31% of 580 active. AID 1520, 2009;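 active means cell growth inhibition above the hit limit set in the earlier mutant JAK2 cell screen, cut at about 27% in these data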;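 further: plate controls were DMSO-treated cells for no effect and JAK Inhibitor I control wells for full effect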
# JAK2V617F confrm: viability loss in Ba/F3 EpoR-JAK2V617F cells, confirmation, JAK2V617F inhibitor project, cell-based, luminescence, triplicate. shares compounds with Ba/F3 V617F tox. CellTiter-Glo luminescence. inhibition, % at 5.6 µM. 66% of 580 active. AID 1521, 2009;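 active means mean inhibition above the hit cutoff derived in the earlier primary screen, cut at about 25% in these data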;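 further: 0% = DMSO-treated cells and 100% = JAK inhibitor I control wells; higher means lower luminescence from reduced cell ATP and viability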
# KLF5 inh confirm: KLF5 expression inhibitors, confirmation, DLD-1 cells, luminescence. shares compounds with KLF5 inhibitor. inhibition, % at 4 µM. 79% of 610 active. DLD-1 KLF5 promoter firefly luciferase reporter;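 active means inhibition above a set limit taken from the earlier primary screen, cut at about 63% in these data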;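 further: 0% = DMSO wells and 100% = LY294002 at 200 µM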
# IEC-6 tox-2: cytotoxicity in rat IEC-6 cells, cytotoxicity control for KLF5 inhibitor project, cell-based, luminescence, triplicate | 56% of 610 active | IEC-6 rat intestinal cells, viability luminescence | inhibition, % at 4 µM | shares compounds with KLF5 inhibitor; in the data active means inhibition above about 23%;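 further: cells exposed to compounds for 48 hours before viability read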
# IEC-6 tox confirm: cytotoxic compounds in IEC-6 epithelial cells, confirmation, cytotoxicity control, cell-based, luminescence. shares compounds with IEC-6 tox-1. IEC-6 rat intestinal epithelial viability. 63% of 1,900 active. AID 1907, 2009. inhibition, % at 5 µM;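 further: 0% = vehicle and 100% = reference cytotoxic drug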
# An asterisk follows results filed as active; nt = no result shown. Unless noted, no stated cut-off is given here; in the data, active means inhibition above about 22%; inactive means the rest.
SMILES,IEC-6 tox-1,Ba/F3 V617F tox,KLF5 inhibitor,BaF3 tox,APP transl inh,aSyn 5UTR inh,BaF3 tox 2,JAK2V617F confrm,IEC-6 tox confirm,others
C/C(Cc1ccccc1)=N\NC(=O)CNC(=O)c1ccccc1F,-6.1,nt,-25.5,nt,nt,-9.9,nt,nt,nt,
CCCCS(=O)(=O)/C=C\C=C/S(=O)(=O)CCCC,101.9*,100.7*,103.2*,104.9*,97.7*,-8.6,nt,nt,40.5*,KLF5 inh confirm=91.8*;IEC-6 tox-2=100.5*
O=C(NC(NC(=S)N1CCOCC1)C(Cl)(Cl)Cl)c1ccc(Cl)cc1 (configuration not stated),23.8*,30.2*,10.8,-1.0,9.6,66.1*,30.6*,60.4*,30.6*,
NNC(=O)c1ccc(CSc2cccc3cccnc23)cc1,0.1,0.9,-9.8,2.4,-21.6,-51.4,nt,nt,nt,
COc1cc(-c2noc(C)c2/C=C/c2cccc([N+](=O)[O-])c2)cc(OC)c1OC,79.4*,nt,64.2*,nt,nt,69.2*,nt,nt,53.7*,KLF5 inh confirm=79.5*;IEC-6 tox-2=54.5*
CCOC(=O)c1sc2ncn(C(C)C(=O)OC)c(=O)c2c1C (configuration not stated),2.4,-4.1,0.8,0.9,-13.7,-0.8,nt,nt,nt,
N#CC1=C(N)Oc2cc3ccccc3cc2C1c1cccnc1 (configuration not stated),47.3*,30.1*,0.3,24.6,7.0,-16.1,30.6*,47.5*,43.8*,
Cc1cccc(Nc2c3c(nc4ccccc24)CCC3)c1,7.0,3.6,-20.9,0.8,nt,-12.0,nt,nt,nt,
CCOC(=O)Cn1c(=O)c(C#N)cn(C(C)C)c1=O,-2.5,-0.7,6.7,7.1,nt,14.6,nt,nt,nt,
Cc1c(C)c2ccc(OCC(=O)Nc3ccccn3)c(C)c2oc1=O,10.0,nt,91.3*,nt,nt,109.5*,nt,nt,nt,KLF5 inh confirm=40.3;IEC-6 tox-2=12.1
COc1cccc(/C=N/NC(=O)c2[nH]nc3c2CCc2ccccc2-3)c1,23.3*,29.1*,27.0,-0.9,nt,-68.6,43.7*,92.5*,43.4*,
CCn1c(=O)cc(OCC(=O)NCc2ccco2)c2ccccc21,1.7,-3.5,-23.7,1.3,6.0,3.7,nt,nt,nt,
CCn1c(=O)c2cc(C(=O)NCCOC)sc2c2ccccc21,9.6,nt,-13.2,nt,nt,-35.2,nt,nt,nt,
COc1ccc(NS(=O)(=O)c2cc(C)ccc2NC(=O)c2cc(C)oc2C)cc1,81.8*,75.1*,62.5*,78.7*,95.2*,103.5*,nt,nt,62.2*,KLF5 inh confirm=81.0*;IEC-6 tox-2=62.1*
Cc1nn(C)cc1NC(=O)c1nn(C)cc1[N+](=O)[O-],-2.8,-0.1,4.7,5.2,10.1,43.7,nt,nt,nt,
O=c1c(Cl)c(Cl)cnn1Cc1nnc(-c2ccc(Cl)cc2)o1,35.0*,33.9*,-2.6,-7.8,76.7*,-179.2,65.6*,81.3*,17.2,
CCN(CC)S(=O)(=O)c1ccc(N/N=C/c2cc(OC)ccc2O)nc1,15.6,81.5*,67.7*,54.5*,74.0*,86.8*,nt,nt,nt,KLF5 inh confirm=74.4*;IEC-6 tox-2=3.9
Cc1noc(C)c1COc1cccc(C(=O)Nc2ccccc2N2CCOCC2)c1,-0.8,0.8,-28.5,2.2,-0.2,12.7,nt,nt,nt,
COc1ccc(/C=N/NC(=O)c2cccnc2)cc1COc1ccc([N+](=O)[O-])c(C)c1,45.2*,25.3*,57.3,17.8,nt,97.9*,46.9*,93.2*,43.4*,
CCOC(=O)C1(Cc2ccccc2C(F)(F)F)CCN(CC(O)CO)CC1 (configuration not stated),-5.7,-0.4,-14.7,6.8,-7.2,15.0,nt,nt,nt,
O=C1c2ccc3c4c(ccc(c24)C(=O)N1CCCCO)C(=O)N(CCCCO)C3=O,29.1*,31.6*,9.5,13.1,28.5,110.7*,78.9*,91.4*,36.6*,
Cc1ccc(Sc2c(CO)c(-c3ccccc3)nn2C)cc1,85.7*,79.8*,72.2*,82.4*,95.0*,-86.4,nt,nt,nt,KLF5 inh confirm=84.2*;IEC-6 tox-2=56.3*
O=C(NCc1ccc(F)cc1)C(c1ccccc1)c1ccccc1,2.7,nt,-7.0,nt,nt,-11.1,nt,nt,nt,
Cn1cc(C(=O)N/N=C/c2ccc3c(c2)OCO3)c2ccccc21,52.7*,47.7*,32.0,19.4,nt,-275.8,12.5,22.8,47.9*,
Cn1cc([N+](=O)[O-])c(C(=O)Nc2cc(Oc3ccccc3)cc([N+](=O)[O-])c2)n1,22.7*,26.4*,-9.9,1.6,97.4*,11.8,32.3*,98.6*,18.8,
SMILES,IEC-6 tox-1,Ba/F3 V617F tox,KLF5 inhibitor,BaF3 tox,APP transl inh,aSyn 5UTR inh,BaF3 tox 2,JAK2V617F confrm,IEC-6 tox confirm,others
Cc1ccc(S(=O)(=O)Cc2ccc(C(=O)N3CCN(c4cccc(C)c4C)CC3)o2)cc1,77.2*,nt,64.0*,nt,nt,88.5*,nt,nt,56.4*,KLF5 inh confirm=68.0*;IEC-6 tox-2=56.8*
O=C(CCC1CCCC1)Nc1ccc(C(=O)NCc2cccnc2)cc1,85.4*,31.3*,-21.3,20.1,28.6,71.9*,29.6*,99.6*,45.5*,
COc1ccc2c3c(cccc13)C(=O)N(O)C2=O,62.8*,30.1*,21.7,1.5,9.7,7.3,-2.1,17.8,33.3*,
CCOCCCNC(=O)CN1C(=O)c2cccc3cccc1c23,-5.5,nt,-57.7,nt,nt,5.3,nt,nt,nt,
CC(=O)Cc1cc(O)c2ccccc2c1OC(=O)c1ccccc1,54.9*,27.8*,-12.3,-3.8,-6.6,-7.4,27.6*,40.5*,-9.2,
O=c1oc(-c2cccs2)nc2ccccc12,4.4,0.1,-10.2,1.8,-2.0,-19.4,nt,nt,nt,
COc1cc(CNCCc2ccc(S(N)(=O)=O)cc2)ccc1OCc1ccc(Cl)cc1,-2.1,0.8,-7.9,12.3,11.2,-64.2,nt,nt,nt,
O=C1C=CC(=O)N1CCCCCCN1C(=O)C=CC1=O,24.0*,71.7*,-5.2,-1.2,94.6*,nt,96.3*,79.5*,2.0,
Cc1cccc(Nc2nc(N)nc(CCl)n2)c1C,101.7*,99.6*,-22.2,3.5,nt,3.2,4.5,98.4*,1.0,
CCCCOc1ccc(C(O)C(CN2CCCCC2)c2ccccc2)cc1 (configuration not stated),-5.1,-1.8,-14.2,11.1,3.7,-26.7,nt,nt,nt,

# Assay outcomes as filed in PubChem.
